# Source: PubChem BioAssay
# Calls of active or inactive are those of the source. Rule as the data show it, unless noted: active = inhibition above about 80%; inactive = the rest.
# Assays:
# [1] = LFS_MB_P medulloblastoma growth inhibition, cell-based, chromothripsis tumors, cisplatin or BGB combos (AID 1671449); details: LFS_MB_P medulloblastoma cells;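 also: cells exposed for 96 hours; 0% = vehicle DMSO and 100% = killing by high DMSO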
# [2] = HDN33 neuroblastoma growth inhibition, cell-based, chromothripsis tumors, cisplatin or BGB combos (AID 1671450); details: HDN33 neuroblastoma cells, stronger effect = higher value;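 also: cells exposed to compound for four days; 0% = vehicle DMSO and 100% = cell killing by high DMSO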
# [3] = ICB984 medulloblastoma cell growth inhibition, synergistic combos for chromothripsis tumors, cisplatin or BGB combos (AID 1671451; call rule not given here;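 also: cells exposed for 96 hours before readout; 0% = vehicle DMSO and 100% = killing by high DMSO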); details: ICB984 medulloblastoma cells, drug combinations, stronger effect = higher value
# [4] = LFS_MB_1R medulloblastoma cell growth inhibition, synergistic combos for chromothripsis tumors, cisplatin or BGB combos (AID 1671452); details: LFS_MB_1R medulloblastoma cells, stronger effect = higher value;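 also: cells exposed for 96 hours before readout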
# [5] = HTB85 osteosarcoma cell growth inhibition, synergistic combos for chromothripsis tumors, BGB or cisplatin IC20 combos (AID 1671453); details: HTB85 osteosarcoma cells, drug combinations, stronger effect = higher value;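 also: cells exposed for 96 hours before readout; 0% = vehicle DMSO and 100% = high DMSO killing control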
# [6] = CRL2098 osteosarcoma cell growth inhibition, synergistic combos for chromothripsis tumors, BGB or cisplatin IC20 combos (AID 1671454); details: CRL2098 osteosarcoma cells, drug combinations, stronger effect = higher value;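 also: cells exposed for 96 h before readout; 0% = vehicle DMSO and 100% = killing by high DMSO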
# [7] = HD-MB03 medulloblastoma cell growth inhibition, synergistic combos for chromothripsis tumors, BGB or cisplatin IC20 combos (AID 1671455; in the data active = inhibition above about 83%;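 also: 0% = vehicle DMSO and 100% = high DMSO as cytotoxic control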); details: HD-MB03 medulloblastoma cells, stronger effect = higher value
# [8] = UWB1.289 ovarian carcinoma cell growth inhibition, synergistic combos for chromothripsis tumors, BGB or cisplatin combos (AID 1671456); details: UWB1.289 ovarian carcinoma cells, stronger effect = higher value;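 also: cells exposed to compound for four days; 0% = vehicle DMSO and 100% = killing by high DMSO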
# [9] = LFS_MB_2R medulloblastoma cell growth inhibition, synergistic combos for chromothripsis tumors, cisplatin combos (AID 1671457); details: LFS_MB_2R medulloblastoma cells, stronger effect = higher value;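 also: cells exposed to compound for four days before readout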
# [10] = MDA-MB-436 breast carcinoma cell growth inhibition, synergistic combos for chromothripsis tumors, BGB or cisplatin combos (AID 1671458; call rule not given here;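 also: cells exposed for 96 hours; 0% = vehicle DMSO and 100% = killing by high DMSO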); details: MDA-MB-436 breast carcinoma growth inhibition, drug combinations, stronger effect = higher value
# [11] = UWB1.289_BRCA1 ovarian cancer growth, cell-based, BGB or cisplatin combinations (AID 1671459); details: UWB1.289 BRCA1 ovarian carcinoma, drug combinations, stronger effect = higher value
# [12] = human astrocyte viability loss, single and combined drugs, cytotoxicity control for chromothriptic childhood tumor combination screen, cell-based, BGB or cisplatin IC20 combos (AID 1671460); details: Human astrocytes, drug combinations, stronger effect = higher value;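 also: cells exposed to compounds for 96 hours before viability readout; 0% = vehicle and 100% = killing control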
# [13] = growth inhibition of BT084 medulloblastoma cells, cell-based, ICGC_MB145, cisplatin and BGB IC40 combos (AID 1671461); details: drug combinations, stronger effect = higher value;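 also: cells exposed to drugs for 96 hours; 0% = vehicle DMSO and 100% = high DMSO full killing control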
# [14] = growth inhibition of RCMB18 medulloblastoma cells, cell-based, cisplatin and BGB IC40 combos (AID 1671462); details: stronger effect = higher value;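 also: cells exposed to compound for four days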
# [15] = growth inhibition of CRL1545 osteosarcoma cells, cell-based, cisplatin and BGB IC20 combos (AID 1671464); details: stronger effect = higher value;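 also: cells exposed to compound for 96 hours before readout; 0% = vehicle DMSO and 100% = high DMSO killing control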
# [16] = measured here: combination with BGB IC40, at 0.05 µM
# [17] = measured here: with BGB IC20 combination, at 0.5 µM
# [18] = measured here: with cisplatin IC20 combination, at 0.5 µM
# [19] = measured here: combination with cisplatin, at 0.5 µM
# [20] = measured here: combination with cisplatin, at 5 µM
structure (smiles),measurement,setting,value
CON=C1CN(c2nc3c(cc2F)c(=O)c(C(=O)O)cn3C2CC2)CC1CN (stereo not drawn),inhibition,"[1]; at 0.5 µM, stronger effect = higher value",-25.3% (inactive)
same,inhibition,"[1]; measured here: combination with BGB IC20, at 0.005 µM",-14.3%
same,inhibition,"[1]; measured here: combination with BGB IC40, at 0.005 µM",-29%
same,inhibition,[1]; [16],-34.5%
same,inhibition,"[1]; measured here: combination with cisplatin, at 0.5 µM, stronger effect = higher value",-40.3%
same,inhibition,"[1]; measured here: combination with cisplatin, at 5 µM, stronger effect = higher value",-32.3%
same,inhibition,"[2]; BGB combo, at 5 µM",-16.7%
same,inhibition,[2]; at 0.5 µM,7.67% (inactive)
same,inhibition,"[2]; cisplatin combo, at 5 µM",-7.53%
same,inhibition,[2]; [17],8.62%
same,inhibition,[2]; [18],24.5%
same,inhibition,"[2]; single agent, at 5 µM",-10.6%
same,inhibition,"[3]; BGB IC20 combo, at 0.005 µM",-9.19%
same,inhibition,"[3]; BGB IC40 combo, at 0.005 µM",-11.5%
same,inhibition,"[3]; BGB IC40 combo, at 0.05 µM",-24.2%
same,inhibition,[3]; at 0.5 µM,-23.7% (inactive)
same,inhibition,"[3]; cisplatin combo, at 0.05 µM",-30.6%
same,inhibition,"[3]; cisplatin combo, at 0.5 µM",-28.8%
same,inhibition,"[3]; cisplatin combo, at 5 µM",-12.6%
same,inhibition,"[3]; measured here: 5 uM single agent, at 5 µM",-12.7%
same,inhibition,[4]; at 0.5 µM,-19.1% (inactive)
same,inhibition,[4]; [16],-15.4%
same,inhibition,[4]; [19],-33.2%
same,inhibition,[4]; [20],-30.4%
same,inhibition,[5]; at 0.5 µM,5.68% (inactive)
same,inhibition,"[5]; measured here: with BGB IC20, at 0.5 µM",30.9%
same,inhibition,"[5]; measured here: with BGB IC20, at 5 µM",13.1%
same,inhibition,"[5]; measured here: with cisplatin IC20, at 0.5 µM",-15.5%
same,inhibition,"[5]; measured here: with cisplatin IC20, at 5 µM",2.1%
same,inhibition,"[5]; single agent, at 5 µM",3.62%
same,inhibition,[6]; at 0.5 µM,-6.34% (inactive)
same,inhibition,"[6]; measured here: combination with BGB at IC20, at 0.5 µM",-22.3%
same,inhibition,"[6]; measured here: combination with cisplatin at IC20, at 0.5 µM",10.2%
same,inhibition,[7]; at 0.5 µM,-12.3% (inactive)
same,inhibition,"[7]; measured here: combo with BGB at IC20, at 0.5 µM",-16.7%
same,inhibition,"[7]; measured here: combo with cisplatin at IC20, at 0.5 µM",-12.2%
same,inhibition,[8]; at 0.5 µM,-4.81% (inactive)
same,inhibition,"[8]; measured here: inhibition with BGB combination, at 0.05 µM",-8.23%
same,inhibition,"[8]; measured here: inhibition with cisplatin combination, at 0.05 µM",-6.42%
same,inhibition,[9]; at 0.5 µM,-15.8% (inactive)
same,inhibition,[9]; [19],-15.1%
same,inhibition,[9]; [20],-25.5%
same,inhibition,[10]; at 0.5 µM,-11.3% (inactive)
same,inhibition,"[10]; measured here: BGB combination, at 0.5 µM",-3.57%
same,inhibition,"[10]; measured here: BGB combination, at 5 µM",-21.3%
same,inhibition,"[10]; measured here: cisplatin combination, at 0.5 µM",-27.7%
same,inhibition,"[10]; measured here: cisplatin combination, at 5 µM",-9.24%
same,inhibition,"[11]; BGB combination, concentration series, at 5 µM",-28.4%
same,inhibition,[11]; at 0.5 µM,-4.07% (inactive)
same,inhibition,"[11]; cisplatin combination, concentration series, at 5 µM",-3.27%
same,inhibition,[12]; at 0.5 µM,0.97% (inactive)
same,inhibition,"[12]; measured here: combo with BGB IC20, at 0.5 µM",7.71%
same,inhibition,"[12]; measured here: combo with cisplatin IC20, at 0.5 µM",2.88%
same,inhibition,[13]; at 0.5 µM,-10.5% (inactive)
same,inhibition,"[13]; cisplatin combination, at 0.5 µM",-2.65%
same,inhibition,"[13]; cisplatin combination, at 5 µM",-140%
same,inhibition,"[13]; measured here: BGB IC40 combination 0.05 uM, at 0.05 µM",-26.9%
same,inhibition,"[13]; single agent, at 5 µM",-46.4%
same,inhibition,[14]; at 0.5 µM,-9.98% (inactive)
same,inhibition,"[14]; cisplatin combo, at 5 µM",24.4%
same,inhibition,"[14]; measured here: BGB IC40 combination, at 0.05 µM",-6.9%
same,inhibition,[14]; [19],6.35%
same,inhibition,"[14]; single agent, at 5 µM",-19.4%
same,inhibition,[15]; at 0.5 µM,-0.16% (inactive)
same,inhibition,[15]; [17],-14.3%
same,inhibition,[15]; [18],5.39%
same,inhibition,"[15]; single agent, at 0.05 µM",4.29%
same,inhibition,"[15]; single agent, at 5 µM",16.8%
